Compound activity deposited in PubChem BioAssay by several laboratories.
Only some compounds are listed: those with a hit (about 4.7% of all), similar ones and a draw of the others.
TIM10 inh = growth inhibitors of TIM10 yeast strain | S. cerevisiae TIM10 strain growth, BacTiter-Glo luminescence, 24 h | inhibition, % at 10 µM | 330,000 tested, 1.4% active;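 active = inhibition of 40% or more at the single tested concentration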;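 note: wild-type TIM10 isogenic control strain grown at permissive 25 °C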
ATG4B inhibitor = ATG4B (human) cysteine protease inhibition | Q9Y4P1 | ATG4B cleavage of LC3-PLA2, NBD-HPC fluorescence, 1 h | inhibition, % at 8.33 µM | 340,000 tested, 0.51% active | AID 504462; in the data active = inhibition above about 40%
Target sequence (Q9Y4P1 whole entry, looked up): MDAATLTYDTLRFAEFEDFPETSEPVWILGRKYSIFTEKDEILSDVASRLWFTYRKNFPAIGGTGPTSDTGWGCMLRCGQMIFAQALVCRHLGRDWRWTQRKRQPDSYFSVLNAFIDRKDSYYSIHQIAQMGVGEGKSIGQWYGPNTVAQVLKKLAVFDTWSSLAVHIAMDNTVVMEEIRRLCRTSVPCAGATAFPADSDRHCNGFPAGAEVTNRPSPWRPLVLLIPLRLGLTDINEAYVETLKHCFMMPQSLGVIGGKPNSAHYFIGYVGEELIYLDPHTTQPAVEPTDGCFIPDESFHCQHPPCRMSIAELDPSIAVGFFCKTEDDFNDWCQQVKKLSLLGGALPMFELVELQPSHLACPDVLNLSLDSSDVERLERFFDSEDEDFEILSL
PfHsp90 set2 = reduces growth (ATP signal) of yeast expressing P. falciparum Hsp90; 310,000 tested, 0.32% active; S. cerevisiae expressing PfHsp90, BacTiter-Glo ATP, 48 h; yeast lacking PDR1 and PDR3 efflux regulators; inhibition, % at 9.4 µM;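 active = every replicate shows inhibition above about 80%, whatever the replicate mean, limit read from the data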;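 note: 0% = DMSO neutral controls and 100% = 20 µM radicicol positive controls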
SKKanGAS inh = inhibitors of SKKanGAS S. pyogenes growth in kanamycin (SK-promoter or general growth effect); 300,000 tested, 1.3% active; BacTiter-Glo, 6 h; inhibition, % at 7.5 µM; AID 1662;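 active = mean replicate score, as percent of positive control median, at least 50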;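 note: strain carries kanamycin resistance gene driven by streptokinase promoter and grows in 40 µg/ml kanamycin; loss of luminescence reflects streptokinase promoter inhibition or plain growth inhibition; 0% = median of DMSO wells and 100% = positive control at its reference dose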
tim23-1 inh = tim23-1 yeast growth inhibition. 330,000 tested, 1.3% active. S. cerevisiae tim23-1 growth, BacTiter-Glo luminescence, 24 h. inhibition, % at 20 µM;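 active = growth inhibition of the mutant yeast at or above 50%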;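 note: temperature-sensitive mutant grown at 25 °C; plate controls were DMSO-treated mutant yeast for no effect and medium wells lacking yeast for full effect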
tim10-1 inh = growth inhibitors of tim10-1 mutant yeast | S. cerevisiae tim10-1 ts strain growth, BacTiter-Glo, 24 h | inhibition, % at 20 µM | 330,000 tested, 2.2% active;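 active = inhibition of at least 40%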;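 note: mutant grown at 25 °C; 0% = DMSO wells with yeast and 100% = wells holding no yeast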
tim10-1 conf = tim10-1 yeast growth inhibition, confirmed; shares compounds with tim10-1 inh; S. cerevisiae tim10-1 ts strain growth, BacTiter-Glo, 24 h; inhibition, % at 20 µM; 7,400 tested, 56% active;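 active = inhibition of yeast growth at or above a set limit in either of two repeat tests at 20 µM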;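 note: tim10-1 mutant grown at permissive 25 °C to find synthetic lethal compounds; 0% = DMSO yeast wells and 100% = medium wells without yeast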
tim10 confirm = confirmation of TIM10 yeast growth inhibitors. shares compounds with TIM10 inh. S. cerevisiae tim10 strain growth, BacTiter-Glo luminescence, 24 h. inhibition, % at 10 µM. 4,600 tested, 63% active. AID 463215;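 active = inhibition of yeast growth at or above a set limit in either of two replicates at 10 µM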;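 note: this counterscreen used the strain with wild-type TIM10; 0% = yeast with DMSO and 100% = medium wells lacking yeast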
tim23-1 conf = confirmation of tim23-1 mutant yeast growth inhibitors | shares compounds with tim23-1 inh | S. cerevisiae tim23-1 growth, BacTiter-Glo luminescence, 24 h | inhibition, % at 20 µM | 4,400 tested, 83% active | AID 463218;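 active = inhibition above about 39% in either of two replicate wells at 20 µM, limit read from the data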;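 note: temperature-sensitive tim23-1 mutant grown at 25 °C; 0% = DMSO wells with yeast and 100% = medium wells without yeast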
* = called active by the depositor.

What do the screens show for `C[C@@]12CCC=C[C@H]1[C@H](c1ccc(F)c(/C=C/c3ccccc3)c1)N(Cc1ccccc1)C2=O`?
TIM10 inh: 11.7; ATG4B inhibitor: -1.5; PfHsp90 set2: -4.9; SKKanGAS inh: 27.3; tim23-1 inh: 25.4; tim10-1 inh: 12.3

How did CCOCCCNC(=O)/C(C#N)=C/c1ccc([N+](=O)[O-])o1 do in these assays?
TIM10 inh: 67.9*; ATG4B inhibitor: -5.7; PfHsp90 set2: -5.5; SKKanGAS inh: 3.8; tim23-1 inh: 75.3*; tim10-1 inh: 84.0*; tim10-1 conf: 78.9*; tim10 confirm: 94.2*; tim23-1 conf: 73.7*

What do the screens show for `O=c1c(-c2ccccc2)n[nH]c2ccccc12`?
TIM10 inh: 6.7; ATG4B inhibitor: -1.4; PfHsp90 set2: -3.2; SKKanGAS inh: 4.3; tim23-1 inh: 25.9; tim10-1 inh: -40.8

How did COc1ccc(CN2CCCN(S(=O)(=O)c3ccc(Br)cc3)CC2)cc1 do in these assays?
TIM10 inh: -61.6; ATG4B inhibitor: 2.4; PfHsp90 set2: 0.4; SKKanGAS inh: -0.8; tim23-1 inh: 24.0; tim10-1 inh: -27.0

How did CN(C)S(=O)(=O)c1cccc(C(=O)C2=C3SC=C(c4ccccc4)N3CC2)c1 do in these assays?
TIM10 inh: 26.7; ATG4B inhibitor: -4.3; PfHsp90 set2: -10.8; SKKanGAS inh: 2.2; tim23-1 inh: 9.1; tim10-1 inh: 29.3

How did COCCN(C(=O)COC(=O)CCc1ccccc1)c1c(N)n(Cc2ccccc2)c(=O)[nH]c1=O do in these assays?
TIM10 inh: -1.0; ATG4B inhibitor: 2.8; tim23-1 inh: 1.5; tim10-1 inh: -10.4

Results for COc1ccc(CN2C(=O)c3cccnc3C2Nc2ccc(OC)c(Cl)c2)cc1 (stereo not given) ?
TIM10 inh: -5.2; ATG4B inhibitor: -5.1; PfHsp90 set2: -11.0; SKKanGAS inh: 2.8; tim23-1 inh: 22.3; tim10-1 inh: 25.0

How did Cc1ccc(-c2cc3nc(C)cc(NCc4ccco4)n3n2)cc1 do in these assays?
TIM10 inh: 28.8; ATG4B inhibitor: 3.9; PfHsp90 set2: 3.0; SKKanGAS inh: 14.4; tim23-1 inh: 57.9*; tim10-1 inh: 41.4*; tim10-1 conf: 38.5*; tim23-1 conf: 54.7*

Results for O=C(Nc1ccccc1Cl)N1CCCN(c2nc(-c3ccccc3)ns2)CC1 ?
TIM10 inh: 45.9*; ATG4B inhibitor: -5.6; PfHsp90 set2: -4.7; SKKanGAS inh: 8.6; tim23-1 inh: 55.4*; tim10-1 inh: 43.0*; tim10-1 conf: 28.0; tim10 confirm: 32.8*; tim23-1 conf: 45.0*

Results for N/C(=N\OC(=O)C12CC3CC(CC(C3)C1)C2)c1ccccc1 ?
TIM10 inh: 78.7*; ATG4B inhibitor: 4.3; PfHsp90 set2: -36.5; SKKanGAS inh: -14.5; tim23-1 inh: 70.4*; tim10-1 inh: 64.5*; tim10-1 conf: 53.7*; tim10 confirm: 77.9*; tim23-1 conf: 70.9*

What do the screens show for `N/C(=N\OC(=O)CCC1CCCC1)c1ccc(Cl)cc1`?
TIM10 inh: 79.0*; ATG4B inhibitor: -2.4; SKKanGAS inh: -7.1; tim23-1 inh: 58.9*; tim10-1 inh: 61.4*; tim10-1 conf: 61.2*; tim10 confirm: 73.0*; tim23-1 conf: 65.0*

Results for Cc1cc(C)c2c(c1)/C(=C/C(=O)c1ccc(Br)s1)C(=O)N2 ?
TIM10 inh: 76.1*; ATG4B inhibitor: 4.6; PfHsp90 set2: -21.8; SKKanGAS inh: 0.8; tim23-1 inh: 73.8*; tim10-1 inh: 77.7*; tim10-1 conf: 68.8*; tim10 confirm: 66.0*; tim23-1 conf: 70.2*

Results for O=C(NC(=S)NNC(=O)c1ccccc1[N+](=O)[O-])c1ccccc1 ?
TIM10 inh: 50.9*; ATG4B inhibitor: 6.3; PfHsp90 set2: 17.8; SKKanGAS inh: 23.5; tim23-1 inh: 50.0*; tim10-1 inh: 41.2*; tim10-1 conf: 52.3*; tim10 confirm: 56.0*; tim23-1 conf: 52.8*

What do the screens show for `CCCCNC(=O)c1cccc(S(=O)(=O)N2CC3(C)CC2CC(C)(C)C3)c1` (stereo not given)?
TIM10 inh: 29.0; ATG4B inhibitor: -0.4; PfHsp90 set2: 5.4; tim23-1 inh: 59.2*; tim10-1 inh: 49.6*; tim10-1 conf: 48.4*; tim23-1 conf: 54.0*

What do the screens show for `CCCOc1ccccc1/C=C(\C#N)C(=O)Nc1cccc(C)n1`?
TIM10 inh: 37.2; ATG4B inhibitor: 0.0; PfHsp90 set2: -12.5; SKKanGAS inh: -1.7; tim23-1 inh: 56.5*; tim10-1 inh: 49.2*; tim10-1 conf: 45.1*; tim23-1 conf: 57.2*

Results for CCn1c(C)nc2cc(-c3nc4n(n3)Cc3ccccc3-4)ccc21 ?
TIM10 inh: 54.3*; ATG4B inhibitor: 1.8; PfHsp90 set2: 55.0; SKKanGAS inh: 64.9*; tim23-1 inh: 64.9*; tim10-1 inh: 60.4*; tim10-1 conf: 51.0*; tim10 confirm: 49.3*; tim23-1 conf: 68.1*

What do the screens show for `CN1CCN(C2=Cc3cc(Cl)ccc3Sc3cc(F)ccc32)CC1`?
TIM10 inh: -15.2; ATG4B inhibitor: -3.4; PfHsp90 set2: -5.1; SKKanGAS inh: 89.8*; tim23-1 inh: 78.1*; tim10-1 inh: 56.8*; tim10-1 conf: 39.6*; tim23-1 conf: 66.6*

How did N/C(=N\OC(=O)Nc1ccc(Cl)cc1)c1ncc(C(F)(F)F)cc1Cl do in these assays?
TIM10 inh: 68.8*; ATG4B inhibitor: 5.1; PfHsp90 set2: -11.3; SKKanGAS inh: -11.6; tim23-1 inh: 75.4*; tim10-1 inh: 52.8*; tim10-1 conf: 64.2*; tim10 confirm: 80.4*; tim23-1 conf: 73.0*

How did Cc1cc(=O)oc2cc(NC(=S)NCc3cccnc3)ccc12 do in these assays?
TIM10 inh: 7.2; ATG4B inhibitor: -6.8; PfHsp90 set2: -28.4; SKKanGAS inh: -5.4; tim23-1 inh: -9.9; tim10-1 inh: -10.7

What do the screens show for `Cc1[nH]n(-c2ccccc2)c(=O)c1-c1ccc(Cl)cc1`?
TIM10 inh: -24.4; ATG4B inhibitor: 2.8; PfHsp90 set2: 10.7; SKKanGAS inh: 1.0; tim23-1 inh: -79.6; tim10-1 inh: -98.0

How did CCN1c2ccccc2NC2C1C(C(C)=O)C(=O)N2c1ccc(Cl)cc1 (stereo not given) do in these assays?
TIM10 inh: 52.4*; ATG4B inhibitor: -17.3; PfHsp90 set2: -4.5; SKKanGAS inh: 15.0; tim23-1 inh: 69.3*; tim10-1 inh: 61.9*; tim10-1 conf: 52.7*; tim10 confirm: 39.5*; tim23-1 conf: 50.5*
